# Test results as given in the supplement of paper PMC11634586.
# Structures can show the parent of a compound that is named as a salt. Unmarked numbers belong to inactive results.
# System: NCI-H1688
# Experiment: inhibition of cell viability relative to untreated control (fraction); higher = stronger growth inhibition, active = 0.5 or more
# Details: 30 µM; 24 h
# Experimental: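 Natural product library (TargetMol, 640 compounds) screened on NCI-H1688 SCLC cells at 30 µM for 24 h; viability by CCK-8 absorbance at 450 nm, normalised to untreated control and expressed as inhibition rate (fraction). Compounds with >50% reduction in viability were selected as hits.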
row,SMILES,inhibition of cell viability
1,CC1(C)CCC[C@](C)([C@H]2CC[C@]3(C)[C@@H]2[C@H](O)C[C@@H]2[C@@]4(C)CC[C@H](O)C(C)(C)[C@@H]4[C@H](O)C[C@]23C)O1 [Panaxtriol],-0.0145
2,C[C@@H]1CC[C@@]2(OC1)O[C@H]1C[C@H]3[C@@H]4CC=C5C[C@@H](O)CC[C@]5(C)[C@H]4CC[C@]3(C)[C@H]1[C@@H]2C [Diosgenin],-0.279
3,O=c1oc2c(O)c(O)cc3c(=O)oc4c(O)c(O)cc1c4c23 [Ellagic acid],-0.099
4,CN1c2ccccc2C(=O)N2CCc3c([nH]c4ccccc34)C21 (stereo in doubt) [Evodiamine],0.848 (active)
5,OC[C@@H](O)[C@H](O)[C@@H](O)CO [Xylitol],0.015
6,Cc1ncc(CSSCc2cnc(C)c(O)c2CO)c(CO)c1O [Pyrithioxin],0.0153
7,C[C@H]1CC[C@@]2(OC1)O[C@H]1C[C@H]3[C@@H]4CC[C@@H]5C[C@@H](O)CC[C@]5(C)[C@H]4CC[C@]3(C)[C@H]1[C@@H]2C [Sarsasapogenin],-0.0422
8,CC1(C)C(O[C@@H]2OC[C@@H](O)[C@H](O)[C@H]2O)CC[C@]23CC24CC[C@]2(C)[C@@H]([C@@]5(C)CC[C@@H](C(C)(C)O)O5)[C@H](O)C[C@@]2(C)C4C[C@@H](O[C@@H]2O[C@H](CO)[C@@H](O)[C@H](O)[C@H]2O)C13 (stereo not given in full) [Astragaloside IV],-0.0383
9,O=C(O)/C=C/CCCCCCCO [10-Hydroxy-2-decenoic acid],0.323
10,COc1cc2ccc(=O)oc2cc1OC [Scoparone],-0.0332
11,CN(N=O)C(=O)N[C@@H](C=O)[C@@H](O)[C@H](O)[C@H](O)CO [Streptozocin],0.214
12,O=c1cc[nH]c(=O)[nH]1 [Uracil],-0.231
13,COc1ccc(C(C)=O)c(O)c1 [Paeonol],0.0334
14,Cc1nc(C)c(C)nc1C [Tetramethylpyrazine],0.202
15,CCc1c2c(nc3ccc(OC(=O)N4CCC(N5CCCCC5)CC4)cc13)-c1cc3c(c(=O)n1C2)COC(=O)[C@]3(O)CC [Irinotecan hydrochloride trihydrate],0.311
16,CC1C(=O)OC2C(O)C34C5CC(C(C)(C)C)C36C(OC(=O)C6O)OC4(C(=O)O5)C12O (stereo not given) [Ginkgolide B],-0.0261
17,CC[C@H]1OC(=O)[C@H](C)[C@@H](O[C@H]2C[C@@](C)(OC)[C@@H](O)[C@H](C)O2)[C@H](C)[C@@H](O[C@@H]2O[C@H](C)C[C@H](N(C)C)[C@H]2O)[C@](C)(O)C[C@@H](C)C(=O)[C@H](C)[C@@H](O)[C@]1(C)O [Erythromycin],0.0155
18,O=C1c2ccccc2C(=O)c2c1ccc(O)c2O [Alizarin],0.344
19,C=C1C[C@@]2(O)O[C@@]3(C[C@H]2C(C)C)[C@@H](C)CC[C@@H]13 [Curcumol],-0.0691
20,CC1(C)[C@@H](O)CC[C@]2(C)[C@H]3C(=O)C=C4[C@@H]5C[C@@](C)(C(=O)O)CC[C@]5(C)CC[C@@]4(C)[C@]3(C)CC[C@@H]12 [Enoxolone],-0.0418

row,SMILES,inhibition of cell viability
1,CC(C)CCC[C@@H](C)[C@H]1CC[C@H]2[C@@H]3CC=C4C[C@@H](O)CC[C@]4(C)[C@H]3CC[C@]12C [Cholesterol],-0.0392
2,O=C1C=C(O)C(=O)c2ccccc21 [Lawsone],-0.319
3,C[C@@H]1O[C@@H](OC[C@H]2O[C@@H](Oc3c(-c4ccc(OCCO)c(OCCO)c4)oc4cc(OCCO)cc(O)c4c3=O)[C@H](O)[C@@H](O)[C@@H]2O)[C@H](O)[C@H](O)[C@H]1O [Troxerutin],-0.145
4,N[C@@H](CCC(=O)N[C@@H](CS)C(=O)NCC(=O)O)C(=O)O [Glutathione],-0.00752
5,CC[C@@H]1C(=O)OC[C@@H]1Cc1cncn1C [Pilocarpine nitrate],-0.128
6,C[C@@H]1[C@H](O)[C@@H](C)/C=C/C=C/C=C/C=C/C=C/C=C/C=C/[C@H](O[C@@H]2O[C@H](C)[C@@H](O)[C@H](N)[C@@H]2O)C[C@@H]2O[C@](O)(C[C@@H](O)C[C@@H](O)[C@H](O)CC[C@@H](O)C[C@@H](O)CC(=O)O[C@H]1C)C[C@H](O)[C@H]2C(=O)O [Amphotericin B],0.0269
7,O=c1cc(-c2ccccc2)oc2cc(O)c(O)c(O)c12 [Baicalein],0.728 (active)
8,COC(=O)Nc1nc2cc(C(=O)c3cccs3)ccc2[nH]1 [Nocodazole],0.75 (active)
9,Nc1ncnc2c1ncn2C1CC(O)C(CO)O1 (stereo not given) [2'-Deoxyadenosine monohydrate],-0.0483
10,Cc1coc2c1C(=O)C(=O)c1c-2ccc2c1CCCC2(C)C [Tanshinone IIA],0.958 (active)
11,OC[C@H]1O[C@H](O)[C@H](O)[C@@H](O)[C@H]1O [Alpha-D-galactose],0.0334
12,Cc1c(C(=O)NCCO)[n+]([O-])c2ccccc2[n+]1[O-] [Olaquindox],0.00372
13,"N[C@@H](Cc1cc(I)c(O)c(I)c1)C(=O)O [3,5-Diiodotyrosine Dihydrate]",0.24
14,C=CCSC[C@H](N)C(=O)O [S-allyl-L-cysteine],-0.0574
15,C[C@H]1O[C@@H](O[C@H]2[C@@H](O)C[C@H](O[C@H]3[C@@H](O)C[C@H](O[C@H]4CC[C@@]5(C)[C@H](CC[C@@H]6[C@@H]5C[C@@H](O)[C@]5(C)[C@@H](C7=CC(=O)OC7)CC[C@]65O)C4)O[C@@H]3C)O[C@@H]2C)C[C@H](O)[C@@H]1O [Digoxin],0.995 (active)
16,C=CC1=C(C)/C(=C/c2[nH]c(Cc3[nH]c(/C=C4\NC(=O)C(C)=C4C=C)c(C)c3CCC(=O)O)c(CCC(=O)O)c2C)NC1=O [Bilirubin],0.0432
17,O=c1ccc2cc3ccoc3cc2o1 [Psoralen],-0.0315
18,OC[C@@H](O)[C@H](O)[C@H](O)[C@@H](O)CO [Dulcitol],-0.284
19,O=c1ccc2ccc(O)c(O)c2o1 [Daphnetin],-0.0337
20,COc1c(O)cc(O)c2c(=O)cc(-c3ccccc3)oc12 [Wogonin],-0.0139
